According to PubChem BioAssay AID2401 (Southern Research Specialized Biocontainment Screening …, 2010):
About 530 (24%) of roughly 2,200 compounds were called active.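 Rule for the calls: active = inhibition above a set limit at one or more concentrations of the dose series; inactive = inhibition under that limit at every dose.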 These entries were drawn from the full list. Potency and affinity values are given separately.

assay: nmpC-GFP reporter counter-screen in S. Typhimurium, dose response, counter-screen for PhoP regulon inhibitor project, Salmonella Typhimurium, GFP fluorescence (AID 2401); conditions: 4 h; series mostly up to 150 µM; inhibition: at the top concentration;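 note: S. typhimurium with Mg-insensitive nmpC-GFP reporter grown at 10 µM Mg2+; drop in reporter fluorescence reflects general culture growth inhibition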

Structure (SMILES)	inhibition
Cc1[nH]n(-c2ncc(-c3ccc(Cl)cc3)s2)c(=O)c1C(c1ccc(Cl)cc1)C(C#N)C#N (stereo unspecified)	15.4% (inactive)
CCN(C(C)=O)c1nc(CSc2nnc(NC(C)C)s2)cs1	-24.8% (inactive)
c1ccc2[nH]c(CSc3nccs3)nc2c1	-13.7% (inactive)
Cc1ccccc1OCC(=O)N/N=C/c1ccco1	-2.6% (inactive)
S=c1[nH]nc(Cc2cccc3ccccc23)o1	-10.8% (inactive)
CC(=O)c1cccc(NC(=O)NCc2ccco2)c1	-14% (inactive)
Cc1ccc(NC(=O)c2cc(S(=O)(=O)N3CCC4(CC3)OCCO4)ccc2F)cc1	-20.2% (inactive)
O=C(c1cn(-c2ccccc2)nc1-c1cccnc1)N1CCCCC1	-2.75% (inactive)
CC(=O)N1CCC(N(CCN2CCOCC2)C(=S)Nc2cccc(C)c2C)CC1	-9.15% (inactive)
Cc1c(Cl)cccc1NC(=O)CSCC(N)=O	-19.7% (inactive)
COc1cc(C2Nc3cccc4cccc(c34)N2)cc(OC)c1OC(C)=O	13% (inactive)
CC(=O)Oc1c2occc2cc2ccc(=O)oc12	36.6% (inactive)
Cc1ccc2c(c1)cc(CN(Cc1ccc3c(c1)OCO3)C(=O)c1cnccn1)c1nnnn12	-12.1% (inactive)
CSc1ccc(C(=O)/C=C/c2ccc(N)cc2)cc1	2.91% (inactive)
Cc1cccc(NC(=O)c2cc(N3C(=O)CCC3=O)ccc2Cl)n1	-12.3% (inactive)
O=C(CSCc1ccccc1)N/N=C/c1ccccc1OCc1ccccc1	-9.85% (inactive)
Cc1ccccc1-n1c(C)cc(/C=N/Nc2ccc([N+](=O)[O-])cn2)c1C	-15.1% (inactive)
O=C(CSc1n[nH]c(=O)[nH]c1=O)N/N=C/c1ccccc1	-7.03% (inactive)
O=C(CSc1nc2ccccc2s1)Nc1ccc(N2CCOCC2)c(Cl)c1	32.1% (inactive)
Cc1ccc([N+](=O)[O-])cc1NC(=S)NC(=O)C(C)(C)C	-25.1% (inactive)
Cc1cc([N+](=O)[O-])ccc1NC(=O)Cc1ccc(F)cc1	-6.18% (inactive)
CN(CCO)c1cc(Sc2nc3ccccc3s2)c2nonc2c1[N+](=O)[O-]	2.98% (inactive)
COc1ccc(-n2ncc(S(=O)(=O)c3ccccc3)c2-c2ccc(Cl)cc2)cc1	-11.5% (inactive)
COc1ccc(Cl)cc1C(=O)Nc1ccc(NC(=O)c2ccco2)cc1	-4.5% (inactive)

Structure (SMILES)	inhibition
O=C(Nc1cccc(Cl)c1)C1C2CCC3C(CCC21)C3(Cl)Cl (stereo unspecified)	-13.9% (inactive)
COc1cccc(-n2c(N)c(C(=O)Nc3c(C)n(C)n(-c4ccccc4)c3=O)c3nc4ccccc4nc32)c1	-17.2% (inactive)
COc1ccc(N2C(=O)CC(Sc3nc(C)c4c(n3)CCCC4)C2=O)cc1 (stereo unspecified)	-8% (inactive)
COc1ccc(-c2cnn3c(N)c(S(=O)(=O)C(C)(C)C)cnc23)cc1	-1.79% (inactive)
Cc1ccc2nc(NNC(=O)c3ccc(S(=O)(=O)N4CCc5ccccc5C4)cc3)sc2c1	17.9% (inactive)
O=C(/C=C/c1ccc2c(c1)OCO2)N1CCN(c2ccccc2F)CC1	-20.9% (inactive)
COc1ccc(C(C)C)cc1S(=O)(=O)Nc1ccc(Cl)cn1	-19.4% (inactive)
O=C(Nc1cnc2ccccc2c1)N1CCOCC1	-17.8% (inactive)
CN(C)S(=O)(=O)Nc1ccc(C(=O)O)cc1	-28.6% (inactive)
c1ccc2c(C3=NNC(=NC4CCCCC4)SC3)c[nH]c2c1	11.5% (inactive)
O=C(CSc1nc2ccccc2o1)Nc1ccc(N2CCOCC2)cc1	1.64% (inactive)
CNc1nnc(-c2cccc(N(C)C)c2)s1	-16% (inactive)
O=S(=O)(c1ccccc1)N(CC(O)Cn1c2ccccc2c2ccccc21)c1ccccc1 (stereo unspecified)	-17.4% (inactive)
CCCn1c(NCCO)nc2ccccc21	-16% (inactive)
COC(=O)C(CCSC)NC(=O)c1cccc([N+](=O)[O-])c1 (stereo unspecified)	-14.9% (inactive)
Cc1ccc(CNC(=O)C2CCCN(S(=O)(=O)c3c(C)noc3C)C2)cc1 (stereo unspecified)	-21.2% (inactive)
Cn1cccc1C(=O)OCc1csc(-c2ccccc2)n1	-2.51% (inactive)
Nc1ccc(C(=O)OCc2nc3ccccc3[nH]2)cc1	33.1% (inactive)
Cc1ccc(C)n1-c1cc([N+](=O)[O-])ccc1-n1ccnc1	-23.2% (inactive)
Cc1cc(-c2csc(NC(=O)c3ccccc3C(F)(F)F)n2)c(C)n1Cc1ccccc1	-0.27% (inactive)
Cc1nc(NCc2ccc3c(c2)OCO3)c2oc3ccccc3c2n1	6.07% (inactive)
Cc1scc(C(=O)O)c1-c1c(C(=O)O)csc1C	-32.6% (inactive)
O=[N+]([O-])c1ccccc1/C=N/N1CCN(c2ccncc2S(=O)(=O)N2CCCCC2)CC1	-22.1% (inactive)
CCOc1ccc(C(=O)Nc2ccccc2CC)cc1[N+](=O)[O-]	-8.16% (inactive)

Structure (SMILES)	inhibition
CCOc1ccc(CSC(=N)N)cc1[N+](=O)[O-]	-21.6% (inactive)
CCOc1ccc(C(=O)NC(=S)Nc2ccc(N3CCCCC3)cc2)cc1[N+](=O)[O-]	-0.74% (inactive)
COc1nc(-c2ccccc2)ccc1-c1noc(C)n1	-9.18% (inactive)
CCCc1cc(N2CCN(c3ccccn3)CC2)n2nc(C)c(-c3ccccc3)c2n1	-31% (inactive)
CCc1ccc(CNc2ccc(O)cc2)cc1	38.4% (inactive)
Nc1nc(N)nc(-c2ccccc2)n1	-20.8% (inactive)
CCn1c2ccccc2c2nnc(SCC(=O)Nc3ccc4c(c3)OCO4)nc21	-30.2% (inactive)
CCn1c2ccccc2c2cc(NC(=O)COc3ccccc3)ccc21	-22.1% (inactive)
CCn1cc(C(=O)OCC(=O)Nc2ccc(S(=O)(=O)N3CCCC3)cc2)c(=O)c2ccc(C)nc21	-28.5% (inactive)
CCn1cc(C(=O)O)c(=O)c2cnc(N3CCN(C(=S)NC(=O)c4ccc(Cl)cc4)CC3)nc21	-30.3% (inactive)
Cc1ccc(NC(=O)C(=O)NCCOc2ccccc2Cl)cc1	-9.68% (inactive)
O=C1CC(c2ccccc2)n2nc(NC(=O)c3ccccc3)nc2N1 (stereo unspecified)	-8.71% (inactive)
Cc1ccccc1NC(=O)c1ccc(-n2cncn2)nc1	-18% (inactive)
Nc1cc(N)nc(SCC(=O)Nc2ccc3c(c2)OCCCO3)n1	-0.22% (inactive)
Cc1nn(-c2ccc(Cl)cc2)c2[nH]c(=O)c(CNCc3ccc4c(c3)OCO4)cc12	-41.1% (inactive)
CCCSc1nc(N2CCCC2)c2c(c1C#N)CC(C)(C)OC2	-15.5% (inactive)
O=C(CCn1nnc(-c2cccs2)n1)NCc1ccccc1Cl	-5.72% (inactive)
Nc1scc(-c2ccncc2)c1Cl	10% (inactive)
CN(C)c1ccnc(-n2cccc2/C=N/OCc2ccccc2)c1C#N	-32% (inactive)
CCOC(=O)N1CCN(C(=O)c2cn(CC(C)C)c(=O)c3c2c2ccccc2n3C)CC1	-23.4% (inactive)
CCOC(=O)c1cn(CC)c2cc(N3CCOCC3)c(F)cc2c1=O	10.1% (inactive)
Cc1cc(C)c2nc(NNC(=O)c3ccc(S(=O)(=O)N4CCc5ccccc5C4)cc3)sc2c1	20.7% (inactive)
Cc1ccc2nc(SCCCCOc3ccccc3)[nH]c2c1	-9.29% (inactive)
